# In PubChem BioAssay:
# Calls of active or inactive are those of the source.
# What was measured:
# [1] = E. coli DRC41 culture turbidity changes, primary screen, E. coli filamentation inducer project, strain DRC41, OD650, 48 h (AID 1152);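 also: E. coli MC1000 strain DRC41 lacking acrAB efflux pump and sulA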; settings: E. coli DRC41 (acrAB sulA), higher = more signal, called active from +8 up or from −8 down
# [2] = small-molecule binders of probe aLefty1, primary screen, biochemical, small-molecule microarray, 635/667 nm fluorescence (AID 1153); settings: higher = more signal;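 also: score merges spot fluorescence with signal-to-noise ratio from the scanned slide images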
# [3] = PSAC antagonists in infected red cells, primary screen, cell-based, P. falciparum Indochina, OD700, 1 h (AID 1154); settings: P. falciparum Indochina infected RBC osmotic lysis, higher = more signal, called active from +8 up or from −8 down
# [4] = PSAC antagonists in infected red cells, primary screen, cell-based, P. falciparum Indochina, OD700, 2 h (AID 1155);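 also: lysis reports solute entry through the parasite surface anion channel PSAC; channel blockers reduce lysis of infected cells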; settings: P. falciparum Indochina infected erythrocytes, osmotic lysis OD700; higher = more signal, called active from +8 up or from −8 down
# [5] = osmotic lysis modulators in infected erythrocytes, primary screen, PSAC antagonist project, cell-based, P. falciparum Indochina, OD700, 3 h (AID 1156); settings: higher = more signal, called active from +8 up or from −8 down
# [6] = PSAC antagonists in infected red cells, primary screen, cell-based, P. falciparum Indochina, OD700, 18 h (AID 1157); settings: P. falciparum Indochina infected erythrocytes, osmotic lysis OD700, 18 h; higher = more signal, called active from +8 up or from −8 down
# [7] = modulators of S6 phosphorylation in cells, primary screen, cell-based, A549, cytoblot, luminescence, serum-stimulated (AID 1158); settings: A549 phospho-S6 cytoblot, 5 h, higher = more signal;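 also: serum-stimulated A549 lung adenocarcinoma cells; signal is phosphorylated S6 detected by cytoblot immunostaining with HRP secondary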
# [8] = target: NADPH oxidase 2 (Homo sapiens) (UniProt P04839); assay: NOX2-dependent H2O2 signal modulators, primary screen, NOX inhibitor project, cell-based, HEK293-NOX2, PMA-stimulated, Amplex Red fluorescence (AID 1159); settings: 45 min, higher = more signal, called active from +8 up or from −8 down; also: test concentration not given here
# Chain of NADPH oxidase 2 (Homo sapiens) (P04839 whole entry, looked up): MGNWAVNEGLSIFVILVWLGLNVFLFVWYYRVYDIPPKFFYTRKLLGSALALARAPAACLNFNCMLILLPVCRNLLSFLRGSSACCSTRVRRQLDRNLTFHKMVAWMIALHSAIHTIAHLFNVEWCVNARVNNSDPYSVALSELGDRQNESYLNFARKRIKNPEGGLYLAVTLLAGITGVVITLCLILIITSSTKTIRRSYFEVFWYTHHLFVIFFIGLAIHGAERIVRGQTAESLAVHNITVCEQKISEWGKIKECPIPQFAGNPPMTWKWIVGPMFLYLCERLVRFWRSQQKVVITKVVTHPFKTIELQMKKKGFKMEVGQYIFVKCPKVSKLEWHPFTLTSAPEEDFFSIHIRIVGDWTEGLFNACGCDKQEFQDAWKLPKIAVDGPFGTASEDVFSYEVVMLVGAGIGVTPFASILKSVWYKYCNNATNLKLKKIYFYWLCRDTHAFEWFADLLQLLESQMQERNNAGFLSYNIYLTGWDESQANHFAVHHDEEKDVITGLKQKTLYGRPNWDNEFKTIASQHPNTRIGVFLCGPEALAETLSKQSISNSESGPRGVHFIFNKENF
# [9] = target: NADPH oxidase 4 (Homo sapiens) (UniProt Q9NPH5); assay: NOX4-dependent H2O2 signal modulators, primary screen, NOX inhibitor project, cell-based, HEK293-NOX4, tetracycline-induced, Amplex Red fluorescence (AID 1160); settings: 45 min, higher = more signal, called active from +8 up or from −8 down
# Chain of NADPH oxidase 4 (Homo sapiens) (Q9NPH5 whole entry, looked up): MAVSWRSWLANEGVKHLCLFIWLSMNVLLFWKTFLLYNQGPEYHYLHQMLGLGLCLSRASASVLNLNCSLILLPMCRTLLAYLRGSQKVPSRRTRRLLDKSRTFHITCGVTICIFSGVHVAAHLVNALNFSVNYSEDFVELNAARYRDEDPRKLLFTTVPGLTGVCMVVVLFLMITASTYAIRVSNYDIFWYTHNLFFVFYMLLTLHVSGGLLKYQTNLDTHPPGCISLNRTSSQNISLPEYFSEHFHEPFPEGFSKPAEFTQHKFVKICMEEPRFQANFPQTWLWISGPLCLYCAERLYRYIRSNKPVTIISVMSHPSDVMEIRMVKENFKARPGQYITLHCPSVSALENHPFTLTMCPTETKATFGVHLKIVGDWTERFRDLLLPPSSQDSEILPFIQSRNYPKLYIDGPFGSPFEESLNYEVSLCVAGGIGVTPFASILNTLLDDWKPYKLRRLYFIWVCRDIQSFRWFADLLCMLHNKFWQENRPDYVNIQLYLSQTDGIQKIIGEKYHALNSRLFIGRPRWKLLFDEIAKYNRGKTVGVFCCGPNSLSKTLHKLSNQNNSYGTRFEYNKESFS
# [10] = target: NADPH oxidase 5 (Homo sapiens) (UniProt Q96PH1); assay: NOX5-dependent H2O2 signal modulators, primary screen, NOX inhibitor project, cell-based, HEK293-NOX5, Amplex Red fluorescence (AID 1161); settings: HEK293-NOX5, ionomycin, 45 min, higher = more signal
# Chain of NADPH oxidase 5 (Homo sapiens) (Q96PH1 whole entry, looked up): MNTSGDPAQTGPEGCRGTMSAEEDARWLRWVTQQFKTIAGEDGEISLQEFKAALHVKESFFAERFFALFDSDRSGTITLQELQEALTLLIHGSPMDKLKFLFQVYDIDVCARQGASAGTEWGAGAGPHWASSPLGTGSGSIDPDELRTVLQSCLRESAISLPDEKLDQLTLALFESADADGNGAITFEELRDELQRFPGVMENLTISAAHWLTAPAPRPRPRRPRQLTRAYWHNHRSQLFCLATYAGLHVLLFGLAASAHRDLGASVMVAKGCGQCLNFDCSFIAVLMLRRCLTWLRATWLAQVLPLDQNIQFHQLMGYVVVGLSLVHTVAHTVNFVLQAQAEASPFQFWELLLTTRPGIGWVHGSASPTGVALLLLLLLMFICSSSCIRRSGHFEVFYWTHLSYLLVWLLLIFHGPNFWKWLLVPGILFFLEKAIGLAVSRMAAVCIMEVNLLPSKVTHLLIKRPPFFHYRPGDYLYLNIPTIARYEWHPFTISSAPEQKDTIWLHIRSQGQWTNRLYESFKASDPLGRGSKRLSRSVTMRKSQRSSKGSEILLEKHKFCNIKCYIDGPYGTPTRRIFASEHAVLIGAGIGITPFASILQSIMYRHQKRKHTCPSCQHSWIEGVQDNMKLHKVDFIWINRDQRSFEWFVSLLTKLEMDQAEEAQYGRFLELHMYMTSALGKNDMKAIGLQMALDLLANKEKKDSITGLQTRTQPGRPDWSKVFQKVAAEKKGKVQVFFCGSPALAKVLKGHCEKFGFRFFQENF
# [11] = A549 cell viability effects, profiling panel, calcein-AM fluorescence, 48 h, basal (AID 1162); settings: higher = more signal; also: test concentration not given here
# [12] = adipocyte viability effects, profiling panel, cell-based, 3T3-L1 adipocytes, calcein-AM fluorescence, 48 h, basal (AID 1163); settings: 3T3-L1 adipocytes viability, higher = more signal; also: test concentration not given here
# [13] = HepG2 cell viability effects, profiling panel, calcein-AM fluorescence, 48 h, basal (AID 1164); settings: higher = more signal; also: test concentration not given here
# [14] = MM1S cell viability effects, profiling panel, calcein-AM fluorescence, 48 h, basal (AID 1165); settings: higher = more signal;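 also: viability of MM1S multiple myeloma cells under basal unstimulated conditions; test concentration not given here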
# [15] = basal RPMI8226 viability, no added stimulus, profiling panel, cell-based, calcein-AM fluorescence, 48 h, PK04 Diversity Set (AID 1166); settings: RPMI8226 myeloma viability, higher = more signal;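 also: cells grown under basal conditions without added stimulus; test concentration not given here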
# [16] = basal HepG2 mitochondrial membrane potential changes, profiling panel, cell-based, JC-1 fluorescence, 24 h, 100 nL compound (AID 1167); settings: higher = more signal; also: test concentration not given here
# [17] = basal 3T3-L1 adipocyte mitochondrial potential changes, profiling panel, cell-based, JC-1 fluorescence, 3T3-L1 adipocytes, 24 h, 100 nL compound (AID 1168); settings: JC-1 mitochondrial fluorescence, higher = more signal, called active from +8 up or from −8 down; also: test concentration not given here
# [18] = basal RPMI8226 mitochondrial membrane potential changes, profiling panel, cell-based, JC-1 fluorescence, 24 h, 100 nL compound (AID 1169); settings: RPMI8226 myeloma, JC-1 mitochondrial potential fluorescence, higher = more signal; also: test concentration not given here
# [19] = basal MM1S mitochondrial membrane potential changes, profiling panel, cell-based, JC-1 fluorescence, 24 h, 100 nL compound (AID 1170); settings: higher = more signal; also: test concentration not given here
# [20] = A549 lung cancer cell viability effects, profiling panel, resazurin fluorescence, 24 h, PK04 Diversity Set (AID 1171); settings: higher = more signal, called active from +8 up or from −8 down; also: test concentration not given here
SMILES,z-score [1],composite z-score [2],z-score [3],z-score [4],z-score [5],z-score [6],z-score [7],z-score [8],z-score [9],z-score [10],z-score [11],z-score [12],z-score [13],z-score [14],z-score [15],z-score [16],z-score [17],z-score [18],z-score [19],z-score [20]
COC(=O)[C@@]1(Cc2ccccc2)[C@H]2c3cc(C(=O)N(C)C)n(Cc4nc5ccccc5[nH]4)c3C[C@H]2CN1C(=O)c1ccccc1,0.989 (inactive),0.0063,4.51 (inactive),-0.2 (inactive),0.57 (inactive),-0.949 (inactive),0.965,-0.273 (inactive),0.839 (inactive),-0.155,0.173,-0.232,0.858,-0.013,-0.191,-0.3,0.385 (inactive),-0.303,-0.701,0.0716 (inactive)
COc1ccc([Si](C)(C)[C@H]2[C@H](CC(=O)N(CCO)Cc3ccccc3)O[C@@]3(C(=O)N(Cc4cccc(N5CCCCC5=O)c4)c4ccccc43)[C@@H]2C)cc1,1.52 (inactive),0.109,11.3 (active),1.31 (inactive),0.4 (inactive),-0.553 (inactive),2.6,0.0671 (inactive),0.591 (inactive),2.24,-0.166,1.19,-1.16,-0.391,-4.18,0.553,1.65 (inactive),-0.981,-1.61,-1.91 (inactive)
Cc1cccc([C@H]2C[C@H]3C(Br)=C[C@@]2(CO)C(=O)[C@]32CO2)c1,-0.269 (inactive),0.0509,-0.131 (inactive),0.27 (inactive),-0.759 (inactive),-0.063 (inactive),-0.71,0.26 (inactive),0.711 (inactive),-0.0286,-0.602,0.0875,-0.729,-2.43,-0.551,-2.11,-0.0495 (inactive),-0.0551,-0.876,0.393 (inactive)
C=CC[C@]1(C(N)=O)N=C(c2ccc(OCCCO)cc2)O[C@H]1c1ccccc1N=[N+]=[N-],2.21 (inactive),0.408,33.4 (active),30.8 (active),2.17 (inactive),9.7 (active),-0.0547,-1.77 (inactive),0.627 (inactive),0.189,0.772,0.46,1.49,-1.04,0.656,0.462,0.903 (inactive),-0.514,-0.747,-0.752 (inactive)
C=CC[C@H](O)c1ccc(O)c(F)c1,-0.421 (inactive),-0.555,0.307 (inactive),0.131 (inactive),-0.304 (inactive),0.255 (inactive),-0.165,-1.32 (inactive),-0.305 (inactive),0.113,-0.402,0.329,-0.821,-0.229,-0.426,-0.737,0.083 (inactive),-0.153,0.384,-0.396 (inactive)
[N-]=[N+]=Nc1ccccc1C[C@]1(C(=O)N2CCCCC2)N=C(c2ccc(OCCCO)cc2)O[C@H]1c1ccccc1,0.699 (inactive),0.179,18 (active),4.52 (inactive),3.48 (inactive),1.87 (inactive),-0.0985,-1.76 (inactive),-0.593 (inactive),-1.68,-0.786,0.0946,0.014,-3.29,-4.3,0.839,0.231 (inactive),-1.2,-2.15,-0.676 (inactive)
CN1C(=O)C2C=CC(C(O)c3ccc([N+](=O)[O-])cc3)N(Nc3ccccc3)C2C1=O (stereo not given),-1.93 (inactive),0.658,1.98 (inactive),1.36 (inactive),2.88 (inactive),1.44 (inactive),-1.06,-1.45 (inactive),-5.03 (inactive),-3.26,-1.06,-1.33,-0.581,0.13,-0.772,-1.05,-1.92 (inactive),-0.199,-0.522,-1.36 (inactive)
O=C(NC1CC1)[C@@H]1c2ccccc2C(=O)N(C2CCCCC2)[C@H]1c1ccc(CO)cc1,0.1 (inactive),-0.28,1.4 (inactive),0.295 (inactive),0.973 (inactive),0.0604 (inactive),-0.0513,0.382 (inactive),0.589 (inactive),0.536,1.35,-0.27,1.12,-0.856,-0.591,1.38,-0.724 (inactive),0.512,-0.256,0.0989 (inactive)
Cc1ccc(S(=O)(=O)N2[C@@H](c3ccccc3)C(C(=O)O)=CC[C@H]2c2ccc(F)cc2)cc1,-0.232 (inactive),0.214,2.05 (inactive),0.706 (inactive),1.1 (inactive),0.66 (inactive),-0.0796,0.0361 (inactive),0.605 (inactive),0.953,-0.996,0.31,-0.73,0.102,-0.296,-0.699,0.2 (inactive),0.597,-1.09,0.649 (inactive)
